From ChEMBL document CHEMBL2218924, “A broad activity screen in support of a chemogenomic map for kinase signalling research and drug discovery” (Biochem J, 2013)

Key:
[1] = molecular target: T1, Dual specificity mitogen-activated protein kinase kinase 6 (Homo sapiens) (UniProt P52564); conditions: at 1 µM
T1 sequence (whole entry): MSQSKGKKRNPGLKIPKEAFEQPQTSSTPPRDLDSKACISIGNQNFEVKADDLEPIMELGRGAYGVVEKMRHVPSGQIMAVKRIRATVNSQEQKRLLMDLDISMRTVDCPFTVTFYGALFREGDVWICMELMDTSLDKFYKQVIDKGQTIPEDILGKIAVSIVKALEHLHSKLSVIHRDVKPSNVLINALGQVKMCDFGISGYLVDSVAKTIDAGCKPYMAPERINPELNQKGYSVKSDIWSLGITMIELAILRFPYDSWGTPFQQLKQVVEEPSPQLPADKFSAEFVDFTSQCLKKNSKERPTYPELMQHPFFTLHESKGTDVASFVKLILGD

[2] = molecular target: T1, Dual specificity mitogen-activated protein kinase kinase 6 (Homo sapiens); conditions: at 10 µM
[3] = molecular target: T2, Dual specificity mitogen-activated protein kinase kinase 7 (Homo sapiens) (UniProt O14733); conditions: at 1 µM
T2 sequence (whole entry): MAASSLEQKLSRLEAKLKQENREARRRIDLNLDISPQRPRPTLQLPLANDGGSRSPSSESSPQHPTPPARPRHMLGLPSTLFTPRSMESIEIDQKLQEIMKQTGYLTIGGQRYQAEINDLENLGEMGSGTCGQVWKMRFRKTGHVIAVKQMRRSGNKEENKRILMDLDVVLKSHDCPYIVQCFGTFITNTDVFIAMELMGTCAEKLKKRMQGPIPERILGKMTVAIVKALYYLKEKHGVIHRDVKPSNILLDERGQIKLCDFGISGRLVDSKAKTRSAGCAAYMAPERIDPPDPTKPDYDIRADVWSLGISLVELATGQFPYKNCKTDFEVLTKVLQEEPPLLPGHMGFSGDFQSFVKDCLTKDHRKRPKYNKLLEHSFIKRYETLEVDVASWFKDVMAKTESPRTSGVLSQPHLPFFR

[4] = molecular target: T2, Dual specificity mitogen-activated protein kinase kinase 7 (Homo sapiens); conditions: at 10 µM
[5] = molecular target: Myosin light chain kinase, smooth muscle (Homo sapiens) (UniProt Q15746); conditions: at 1 µM
[6] = molecular target: Myosin light chain kinase, smooth muscle (Homo sapiens) (UniProt Q15746); conditions: at 10 µM
[7] = molecular target: Mitogen-activated protein kinase kinase kinase 9 (Homo sapiens) (UniProt P80192); conditions: at 1 µM
[8] = molecular target: Mitogen-activated protein kinase kinase kinase 9 (Homo sapiens) (UniProt P80192); conditions: at 10 µM
[9] = molecular target: Serine/threonine-protein kinase MRCK alpha (Homo sapiens) (UniProt Q5VT25); conditions: at 1 µM
[10] = molecular target: Serine/threonine-protein kinase MRCK alpha (Homo sapiens) (UniProt Q5VT25); conditions: at 10 µM
[11] = molecular target: Serine/threonine-protein kinase MRCK beta (Homo sapiens) (UniProt Q9Y5S2); conditions: at 1 µM
[12] = molecular target: Serine/threonine-protein kinase MRCK beta (Homo sapiens) (UniProt Q9Y5S2); conditions: at 10 µM
[13] = molecular target: Ribosomal protein S6 kinase alpha-5 (Homo sapiens) (UniProt O75582); conditions: at 1 µM
[14] = molecular target: Ribosomal protein S6 kinase alpha-5 (Homo sapiens) (UniProt O75582); conditions: at 10 µM
[15] = molecular target: Ribosomal protein S6 kinase alpha-4 (Homo sapiens) (UniProt O75676); conditions: at 1 µM
[16] = molecular target: Ribosomal protein S6 kinase alpha-4 (Homo sapiens) (UniProt O75676); conditions: at 10 µM
[17] = molecular target: SRSF protein kinase 3 (Homo sapiens) (UniProt Q9UPE1); conditions: at 1 µM
[18] = molecular target: SRSF protein kinase 3 (Homo sapiens) (UniProt Q9UPE1); conditions: at 10 µM
[19] = molecular target: T3, Serine/threonine-protein kinase 4 (Homo sapiens) (UniProt Q13043); conditions: at 1 µM
T3 sequence (whole entry): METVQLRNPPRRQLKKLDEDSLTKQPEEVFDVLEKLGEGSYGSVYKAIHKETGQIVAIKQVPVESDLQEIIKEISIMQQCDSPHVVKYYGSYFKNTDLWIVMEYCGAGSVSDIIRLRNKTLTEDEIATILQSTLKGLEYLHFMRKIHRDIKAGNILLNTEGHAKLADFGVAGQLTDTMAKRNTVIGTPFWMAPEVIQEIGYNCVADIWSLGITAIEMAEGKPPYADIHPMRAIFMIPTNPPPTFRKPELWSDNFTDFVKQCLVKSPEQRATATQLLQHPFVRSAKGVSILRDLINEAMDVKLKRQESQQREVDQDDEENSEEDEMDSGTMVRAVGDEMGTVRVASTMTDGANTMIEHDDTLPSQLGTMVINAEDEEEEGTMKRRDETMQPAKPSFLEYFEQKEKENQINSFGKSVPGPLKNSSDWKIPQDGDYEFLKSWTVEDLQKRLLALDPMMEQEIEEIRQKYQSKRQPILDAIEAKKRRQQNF

[20] = molecular target: T3, Serine/threonine-protein kinase 4 (Homo sapiens); conditions: at 10 µM

Sequence of Serine/threonine-protein kinase MRCK beta (Homo sapiens) (Q9Y5S2 whole entry): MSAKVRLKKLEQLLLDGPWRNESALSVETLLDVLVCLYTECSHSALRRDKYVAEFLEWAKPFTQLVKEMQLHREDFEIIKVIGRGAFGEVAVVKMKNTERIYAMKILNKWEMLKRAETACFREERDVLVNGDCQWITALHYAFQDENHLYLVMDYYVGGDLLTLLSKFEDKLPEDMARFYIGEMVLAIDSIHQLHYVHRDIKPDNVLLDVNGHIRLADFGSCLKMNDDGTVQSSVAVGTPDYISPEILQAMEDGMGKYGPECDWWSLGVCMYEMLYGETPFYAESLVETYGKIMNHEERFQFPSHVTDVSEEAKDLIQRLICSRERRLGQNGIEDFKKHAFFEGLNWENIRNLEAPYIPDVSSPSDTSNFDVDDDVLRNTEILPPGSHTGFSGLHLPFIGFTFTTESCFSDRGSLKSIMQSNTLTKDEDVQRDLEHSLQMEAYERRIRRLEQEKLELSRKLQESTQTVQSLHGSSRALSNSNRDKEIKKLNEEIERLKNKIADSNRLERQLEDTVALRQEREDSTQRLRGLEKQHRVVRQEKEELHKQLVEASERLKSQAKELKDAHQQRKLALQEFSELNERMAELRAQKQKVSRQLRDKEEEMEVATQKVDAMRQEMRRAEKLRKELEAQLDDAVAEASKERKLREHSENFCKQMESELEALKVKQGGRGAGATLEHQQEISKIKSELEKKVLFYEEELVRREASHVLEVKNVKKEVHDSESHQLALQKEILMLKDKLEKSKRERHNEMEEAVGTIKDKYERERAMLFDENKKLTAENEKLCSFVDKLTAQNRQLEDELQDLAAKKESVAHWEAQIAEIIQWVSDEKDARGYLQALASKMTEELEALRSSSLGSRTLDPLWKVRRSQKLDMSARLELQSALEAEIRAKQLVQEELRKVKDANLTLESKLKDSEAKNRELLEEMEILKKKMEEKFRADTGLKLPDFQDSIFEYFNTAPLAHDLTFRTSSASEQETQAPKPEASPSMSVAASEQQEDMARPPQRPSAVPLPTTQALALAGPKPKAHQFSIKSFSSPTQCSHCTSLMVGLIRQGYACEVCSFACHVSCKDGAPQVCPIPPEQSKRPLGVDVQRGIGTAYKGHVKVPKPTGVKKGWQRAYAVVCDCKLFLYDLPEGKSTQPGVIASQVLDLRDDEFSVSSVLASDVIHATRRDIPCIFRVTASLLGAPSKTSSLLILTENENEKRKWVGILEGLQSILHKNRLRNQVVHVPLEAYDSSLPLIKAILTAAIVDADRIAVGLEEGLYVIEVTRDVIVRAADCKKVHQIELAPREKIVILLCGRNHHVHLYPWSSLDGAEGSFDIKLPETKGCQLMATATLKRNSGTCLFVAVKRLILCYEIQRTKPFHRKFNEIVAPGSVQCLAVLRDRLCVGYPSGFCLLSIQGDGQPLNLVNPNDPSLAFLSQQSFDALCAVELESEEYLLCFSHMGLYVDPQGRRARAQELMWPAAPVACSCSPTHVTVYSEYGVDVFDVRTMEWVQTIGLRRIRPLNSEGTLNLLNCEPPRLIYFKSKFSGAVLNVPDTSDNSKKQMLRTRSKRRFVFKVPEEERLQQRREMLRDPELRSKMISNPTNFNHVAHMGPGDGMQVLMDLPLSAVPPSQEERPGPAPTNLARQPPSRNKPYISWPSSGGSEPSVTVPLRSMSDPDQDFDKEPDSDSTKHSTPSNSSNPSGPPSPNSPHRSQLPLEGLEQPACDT
Sequence of Myosin light chain kinase, smooth muscle (Homo sapiens) (Q15746 whole entry): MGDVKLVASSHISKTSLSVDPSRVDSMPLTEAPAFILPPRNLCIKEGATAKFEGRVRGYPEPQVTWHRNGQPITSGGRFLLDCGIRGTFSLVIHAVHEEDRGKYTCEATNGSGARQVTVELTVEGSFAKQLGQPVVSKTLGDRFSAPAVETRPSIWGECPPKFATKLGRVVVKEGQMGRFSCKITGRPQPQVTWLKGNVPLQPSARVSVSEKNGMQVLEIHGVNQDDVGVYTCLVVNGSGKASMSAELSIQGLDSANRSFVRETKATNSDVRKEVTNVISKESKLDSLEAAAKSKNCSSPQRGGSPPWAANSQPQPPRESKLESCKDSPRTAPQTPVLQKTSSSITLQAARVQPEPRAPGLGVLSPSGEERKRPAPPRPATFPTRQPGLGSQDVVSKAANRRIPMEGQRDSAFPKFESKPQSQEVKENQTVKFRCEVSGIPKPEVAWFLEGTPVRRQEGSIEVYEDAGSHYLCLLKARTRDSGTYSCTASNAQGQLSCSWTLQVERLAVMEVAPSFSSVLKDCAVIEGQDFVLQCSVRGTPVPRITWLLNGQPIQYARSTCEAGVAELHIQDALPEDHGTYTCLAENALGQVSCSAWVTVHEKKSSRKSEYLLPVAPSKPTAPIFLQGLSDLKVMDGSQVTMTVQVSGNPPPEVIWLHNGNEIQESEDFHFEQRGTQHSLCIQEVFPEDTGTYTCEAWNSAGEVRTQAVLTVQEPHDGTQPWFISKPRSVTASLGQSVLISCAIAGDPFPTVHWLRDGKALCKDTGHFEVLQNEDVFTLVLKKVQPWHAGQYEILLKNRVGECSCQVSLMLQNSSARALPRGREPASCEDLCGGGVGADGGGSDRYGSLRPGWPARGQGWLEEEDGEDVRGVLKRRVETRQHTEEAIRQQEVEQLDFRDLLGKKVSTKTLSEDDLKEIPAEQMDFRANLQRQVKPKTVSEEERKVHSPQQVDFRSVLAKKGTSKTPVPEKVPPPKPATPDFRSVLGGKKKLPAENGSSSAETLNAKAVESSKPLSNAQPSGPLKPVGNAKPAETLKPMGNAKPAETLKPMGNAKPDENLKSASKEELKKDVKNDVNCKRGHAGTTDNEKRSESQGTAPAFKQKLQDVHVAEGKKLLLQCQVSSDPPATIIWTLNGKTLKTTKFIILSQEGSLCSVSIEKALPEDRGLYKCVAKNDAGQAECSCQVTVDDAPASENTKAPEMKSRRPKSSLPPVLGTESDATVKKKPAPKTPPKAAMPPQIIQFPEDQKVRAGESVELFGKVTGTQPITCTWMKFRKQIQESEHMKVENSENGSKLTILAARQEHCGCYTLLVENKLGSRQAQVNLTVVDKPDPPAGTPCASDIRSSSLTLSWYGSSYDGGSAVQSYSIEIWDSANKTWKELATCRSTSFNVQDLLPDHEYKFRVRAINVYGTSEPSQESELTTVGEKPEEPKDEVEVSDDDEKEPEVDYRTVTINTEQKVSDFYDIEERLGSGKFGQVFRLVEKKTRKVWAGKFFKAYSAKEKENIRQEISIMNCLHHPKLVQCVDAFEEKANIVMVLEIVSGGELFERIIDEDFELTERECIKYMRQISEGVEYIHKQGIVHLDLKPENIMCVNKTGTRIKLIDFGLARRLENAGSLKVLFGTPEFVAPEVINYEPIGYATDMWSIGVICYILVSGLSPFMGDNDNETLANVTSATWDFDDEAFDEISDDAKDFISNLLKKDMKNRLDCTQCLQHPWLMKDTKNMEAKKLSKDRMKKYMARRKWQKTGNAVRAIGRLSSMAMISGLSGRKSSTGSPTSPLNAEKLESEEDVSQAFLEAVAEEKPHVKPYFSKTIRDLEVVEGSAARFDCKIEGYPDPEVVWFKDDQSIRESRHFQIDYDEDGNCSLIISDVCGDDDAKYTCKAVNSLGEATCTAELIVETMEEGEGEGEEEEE
Sequence of SRSF protein kinase 3 (Homo sapiens) (Q9UPE1 whole entry): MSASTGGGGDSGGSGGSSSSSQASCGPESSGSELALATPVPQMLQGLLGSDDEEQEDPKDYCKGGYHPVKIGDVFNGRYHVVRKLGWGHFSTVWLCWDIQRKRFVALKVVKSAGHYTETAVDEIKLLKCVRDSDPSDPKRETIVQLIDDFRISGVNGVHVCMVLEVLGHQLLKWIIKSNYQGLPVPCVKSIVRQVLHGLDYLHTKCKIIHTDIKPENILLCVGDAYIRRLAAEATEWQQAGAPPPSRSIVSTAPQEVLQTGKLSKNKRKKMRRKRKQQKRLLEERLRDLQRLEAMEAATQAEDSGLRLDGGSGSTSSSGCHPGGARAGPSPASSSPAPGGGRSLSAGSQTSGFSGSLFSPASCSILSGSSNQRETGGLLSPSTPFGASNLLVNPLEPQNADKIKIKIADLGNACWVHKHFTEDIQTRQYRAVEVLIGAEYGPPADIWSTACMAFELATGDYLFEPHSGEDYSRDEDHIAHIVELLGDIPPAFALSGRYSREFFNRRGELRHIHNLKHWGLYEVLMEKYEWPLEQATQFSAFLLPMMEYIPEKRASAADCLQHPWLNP
Sequence of Ribosomal protein S6 kinase alpha-5 (Homo sapiens) (O75582 whole entry, looked up): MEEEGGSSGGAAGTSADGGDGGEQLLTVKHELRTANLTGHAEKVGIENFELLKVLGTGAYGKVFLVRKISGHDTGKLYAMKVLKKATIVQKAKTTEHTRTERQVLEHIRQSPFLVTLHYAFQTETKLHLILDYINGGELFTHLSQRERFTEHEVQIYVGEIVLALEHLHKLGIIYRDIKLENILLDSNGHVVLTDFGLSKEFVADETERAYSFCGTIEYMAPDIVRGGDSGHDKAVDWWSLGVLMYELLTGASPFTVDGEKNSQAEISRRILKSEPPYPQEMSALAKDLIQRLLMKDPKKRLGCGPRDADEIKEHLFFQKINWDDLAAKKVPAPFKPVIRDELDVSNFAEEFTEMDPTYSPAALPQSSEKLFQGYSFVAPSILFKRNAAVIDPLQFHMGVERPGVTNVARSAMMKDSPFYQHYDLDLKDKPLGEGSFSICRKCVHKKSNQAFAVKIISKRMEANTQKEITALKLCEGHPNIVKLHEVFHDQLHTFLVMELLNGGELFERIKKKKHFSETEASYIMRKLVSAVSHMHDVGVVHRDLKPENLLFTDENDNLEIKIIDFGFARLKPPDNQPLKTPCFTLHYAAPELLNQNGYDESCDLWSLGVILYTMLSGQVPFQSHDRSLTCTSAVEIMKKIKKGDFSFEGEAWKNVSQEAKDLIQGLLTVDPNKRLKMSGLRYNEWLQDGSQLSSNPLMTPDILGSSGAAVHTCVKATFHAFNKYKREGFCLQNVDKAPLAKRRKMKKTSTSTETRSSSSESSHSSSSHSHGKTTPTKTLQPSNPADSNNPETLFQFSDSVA

Compound	residual activity [1] [%]	residual activity [2] [%]	residual activity [3] [%]	residual activity [4] [%]	residual activity [5] [%]	residual activity [6] [%]	residual activity [7] [%]	residual activity [8] [%]	residual activity [9] [%]	residual activity [10] [%]	residual activity [11] [%]	residual activity [12] [%]	residual activity [13] [%]	residual activity [14] [%]	residual activity [15] [%]	residual activity [16] [%]	residual activity [17] [%]	residual activity [18] [%]	residual activity [19] [%]	residual activity [20] [%]
O=C(Nc1cccc(Nc2nccc(Nc3cccc(C(F)(F)F)c3)n2)c1)C1CC1	76	51	85	87	54	66	82	29	117	130	103	88	114	89	89	89	105	89	110	92
CN(C)c1ccc(/C=C2\C(=O)Nc3ccccc32)cc1	97	91	91	84	77	56	39	16	113	105	106	102	116	79	87	57	103	80	95	74
O=C1c2ccccc2-[n+]2ccc3c([nH]c4ccccc43)c21	109	92	91	97	95	79	91	83	100	86	90	85	104	110	97	90	106	99	108	94
N#C/C(=C(\N)Sc1ccc(N)cc1)c1ccccc1C(F)(F)F	93	83	88	96	95	75	93	89	107	94	94	98	85	95	97	84	109	95	105	104
CO[C@H]1C[C@@H]2CC[C@@H](C)[C@@](O)(O2)C(=O)C(=O)N2CCCC[C@H]2C(=O)O[C@H]([C@H](C)C[C@@H]2CC[C@@H](O)[C@H](OC)C2)CC(=O)[C@H](C)/C=C(\C)[C@@H](O)[C@@H](OC)C(=O)[C@H](C)C[C@H](C)/C=C/C=C/C=C/1C	93	82	102	102	75	101	91	106	118	146	95	104	123	110	87	105	105	88	93	97
CO[C@@H]1[C@H](N(C)C(=O)c2ccccc2)C[C@H]2O[C@]1(C)n1c3ccccc3c3c4c(c5c6ccccc6n2c5c31)C(=O)NC4	52	58	111	135	13	10	1	1	93	102	85	68	13	8	12	8	96	77	1	2
Oc1n[nH]c2nnc(-c3c(-c4ccccc4)nn4ccccc34)cc12	126	89	95	101	84	52	89	48	94	79	88	83	109	111	92	87	98	73	72	96
O=C(Nc1cccc(Nc2cc(Nc3cccc(C(F)(F)F)c3)ncn2)c1)C1CC1	76	66	104	106	75	81	79	36	92	115	86	89	124	107	96	101	102	25	99	87
COc1cc2ncnc(Nc3ccc(O)c(Br)c3)c2cc1OC	88	27	119	94	71	37	45	11	82	84	91	71	117	108	83	72	95	90	81	55
C[C@@H](N)[C@H]1CC[C@H](C(=O)Nc2ccncc2)CC1	101	99	107	121			105	101	98	84	95	69	90	50	82	58	96	98	105	79
N#CCCc1ccc2c(c1)-c1[nH]c3ccc([N+](=O)[O-])cc3c1CC(=O)N2							7	2	35	19	9	6				79			10	6
Cc1cncc2cccc(S(=O)(=O)N3CCCN(C(=O)CN)C[C@H]3C)c12			82		94	99	86	62	98	99	89	80	126	54	66	37		77	87	75
Nc1cccc(-c2cc3c(Oc4cccc(O)c4)ncnc3[nH]2)c1	74	20	80	70	85	25	7	1	123		95	84	98	117	90	68			73	74
c1ccc(-c2n[nH]c3c2oc2ccccc23)cc1	76	89	87	67	66	64	69	39	92	116	98	115		74	95	70			88	58
